Compound activity as filed in PubChem.
KLK7 zymogen act: activators of human kallikrein-7 zymogen. purified proKLK7, EDANS-DABCYL substrate fluorescence; 100% is mature enzyme control, 0% vehicle. hit rate 0.9% among 370,000. P49862. activation, % at 7 µM;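 active means activation above the mean of all tested compounds plus 3 SD, computed per campaign excluding outliers beyond control limits, cut at about 13% in these data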
Target sequence (P49862 whole entry, looked up): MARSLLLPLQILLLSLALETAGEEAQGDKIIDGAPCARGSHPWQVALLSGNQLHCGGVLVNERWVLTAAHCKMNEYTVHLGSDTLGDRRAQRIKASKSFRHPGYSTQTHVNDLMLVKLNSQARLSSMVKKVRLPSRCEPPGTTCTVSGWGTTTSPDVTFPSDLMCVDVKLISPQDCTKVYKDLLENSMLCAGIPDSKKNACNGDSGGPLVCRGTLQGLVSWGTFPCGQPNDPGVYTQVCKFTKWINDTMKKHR
ADAM10 inh: ADAM10 inhibition, QFRET primary screen. O14672. recombinant ADAM10, EDANS/DABCYL FRET peptide cleavage, 3 h. inhibition, % at 7 µM. hit rate 0.62% among 370,000. AID 720582;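 active means inhibition above a per-campaign cutoff equal to the mean of compounds falling between control-based bounds plus 3 SD, cut at about 20% in these data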
Ecoli rRNA inh: inhibits bacterial ribosomal RNA function over humanized ribosomes | hit rate 1.6% among 350,000 | E. coli WT GFP vs humanized-ribosome RFP mutants, fluorescence, 24 h; hits give low values; DMSO median 0, no signal -100 | AID 720706 | GFP signal change (wild-type ribosome), % (concentration not given with the values);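 active means significant combined selectivity score with lowered wild-type GFP, culture density cut under 30%, mutant RFP and density less affected; inactive means any of these conditions unmet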
FGF22 binding: shifts melting point of recombinant human FGF22 | Q9HCT0 | recombinant FGF22 thermal shift, SYPRO orange fluorescence; percent of sucrose octasulfate shift, DMSO zero | activity (Tm shift, normalised), % at 9.99 µM | hit rate 1.5% among 340,000 | AID 651658;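 active means mean Tm shift, scaled 0 neutral to 100 positive control, at about 1.3% or above, every replicate too, limit read from the data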
Target sequence (Q9HCT0 whole entry, looked up): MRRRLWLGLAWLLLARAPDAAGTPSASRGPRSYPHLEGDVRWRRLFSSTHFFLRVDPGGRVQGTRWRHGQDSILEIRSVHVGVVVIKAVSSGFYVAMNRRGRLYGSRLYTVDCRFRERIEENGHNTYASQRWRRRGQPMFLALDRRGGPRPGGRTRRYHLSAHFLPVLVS
ADAM17 inh: inhibitors of human ADAM17 | recombinant ADAM17, EDANS/DABCYL FRET peptide cleavage | AID 720648 | inhibition, % at 6.95 µM | hit rate 0.83% among 370,000;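 active means inhibition above the mean of compounds lying between control limits plus 3 SD, set per campaign, cut at about 8.5% in these data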
A number is an active result; - = inactive; . = no result shown. Only some compounds are listed: those with a hit (about 3.8% of all), similar ones and a draw of the others.

SMILES	KLK7 zymogen act	ADAM10 inh	Ecoli rRNA inh	FGF22 binding	ADAM17 inh
C[C@H]1CN([C@@H](C)CO)C(=O)CCCn2cc(nn2)CO[C@H]1CN(C)S(=O)(=O)c1ccc(-c2ccccc2)cc1	.	.	-	-	.
Cc1cc(=O)[nH]c(SCC(=O)NC(C)C2CC3CCC2C3)c1C#N (stereo unspecified)	-	-	-	44	-
CNC[C@H]1Oc2cc(C#CCN(C)C)ccc2S(=O)(=O)N([C@@H](C)CO)C[C@@H]1C	.	.	-	-	.
CCOC(=O)C1CCCN(C(=O)c2csc(-c3ccc4c(c3)CCO4)n2)C1 (stereo unspecified)	-	-	-41	-	-
COc1ccc(CCNC(=O)[C@@]2(Cc3ccccc3I)c3ccccc3C(=O)N(Cc3ccccc3OC)[C@H]2c2ccc(CO)cc2)cc1	.	.	.	-	.
CCCCCC1(C(=O)OCC)CC(CSC(=N)N)OC1=O (stereo unspecified)	-	-	.	44	-
Cn1nnnc1SCC(=O)N(C1CCCCC1)C1CCS(=O)(=O)C1 (stereo unspecified)	-	-	-	43.2	-
O=C(Nc1nccs1)c1ccc(Br)o1	-	-	.	.	-
Cc1ccc(C)c(NC2=C(Cl)C(=O)OC2OC(=O)c2ccco2)c1 (stereo unspecified)	-	-	-28	-	-
Cc1cc([N+](=O)[O-])ccc1N1C(=O)c2ccc(C(=O)Nc3ccccc3C(=O)O)cc2C1=O	-	-	-	1.6	-
COc1cccc(C(=O)CN2CCN(S(=O)(=O)c3cccc([N+](=O)[O-])c3)CC2)c1	-	-	-	43.0	-
O=[N+]([O-])c1ccc(S(=O)(=O)N2CCN(c3ccccn3)CC2)cc1	-	-	-	43	-
CC(C)CC#Cc1ccc([C@@H]2[C@@H](CO)N3C(=O)CN(C(=O)NC(C)C)C[C@H]23)cc1	.	.	-	.	.
CO[C@@H]1CN(C)C(=O)c2cc(NC(C)=O)ccc2OC[C@H](C)N(C(=O)c2ccccn2)C[C@H]1C	.	.	-	-	.
O=C(Nc1ccccc1)N[C@@H]1CC[C@H](CCn2cc(-c3ccccc3F)nn2)O[C@H]1CO	.	.	-	.	.
Cc1ccc(NC(=S)NC(=O)c2ccc(F)cc2)cc1S(=O)(=O)Nc1cccc(Cl)c1	-	-	-	-	-
CCOC(=O)C1CCN(C(=O)COc2ccc([N+](=O)[O-])cc2)CC1	-	-	-	43.1	-
COc1ccc(S(=O)(=O)Nc2ccc3c(c2)C(=O)N([C@@H](C)CO)C[C@@H](C)[C@@H](CN(C)C(=O)CCCN(C)C)OCCCC[C@H](C)O3)cc1	.	.	-	-	.
Cc1ccc(-c2ccc([C@H]3[C@@H](CO)N4C(=O)CN(C(=O)c5ccc(F)cc5)C[C@H]34)cc2)cc1	.	.	-	.	.
C[C@H]1CN([C@@H](C)CO)C(=O)c2c(c3ccccc3n2C)-c2ccccc2CO[C@@H]1CN(C)Cc1ccc(Oc2ccccc2)cc1	.	.	-	.	.
O=C(C1CCOCC1)N1CC2(C1)[C@@H](c1ccccc1)[C@@H](CO)N2CCC(F)(F)F	.	.	-	.	.
Cn1c(=O)c2c(ncn2Cc2ccc(Cl)cc2)n(C)c1=O	-	-	-	44	-
COc1cc(CNCc2ccccn2)ccc1OCc1ccc(Cl)cc1Cl	-	-	.	.	-
Cc1ccc(OCc2nnc(N)s2)cc1	-	-	-	43.6	-
Cc1ccccc1NC(=O)c1nc[nH]c1C(=O)NCc1ccccc1	-	-	.	.	-
SMILES	KLK7 zymogen act	ADAM10 inh	Ecoli rRNA inh	FGF22 binding	ADAM17 inh
N#Cc1ccc(NC(=O)Nc2ccc(Oc3ccc(NC(=O)Nc4ccc(C#N)cc4)cc3)cc2)cc1	-	-	-28.1	-	-
COCCNC(=O)C[C@@H]1CC[C@@H](NC(=O)NC2CCCC2)[C@@H](CO)O1	.	.	-	-	.
CC1=C(c2ccccc2)[N+](=O)C2(CCCCC2)N1[O-]	-	-	-	43	-
Cc1occc1C(=O)N/N=C/C=C/c1ccccc1	-	-	-	43	-
Cc1cc(-c2ccc(Cl)cc2)n2nc(N)nc2n1	-	-	.	.	-
COC(=O)c1ccc(N=Cc2c(C(F)(F)F)[nH][nH]c2=O)cc1	-	-	.	43.4	-
CC(=O)c1cc(-c2ccccc2)n(CCC(=O)NC2CCCC2)c1C	-	-	-	44	-
COc1cc2cc(C(=O)NCCc3c[nH]c4ccccc34)c(N)nc2cc1OC	-	-	-31.1	-	-
COCC#Cc1ccc2c(c1)O[C@@H](CN(C)C(=O)c1ccccc1)[C@H](C)CN([C@H](C)CO)S2(=O)=O	.	.	-	-	.
CC1SC(=NC(=O)c2ccncc2)NC1=O (stereo unspecified)	-	-	-	44.5	-
O=C(C[C@@H]1CC[C@H](NS(=O)(=O)c2ccccc2)[C@H](CO)O1)NCCN1CCCCC1	.	.	-	-	.
